Values joined by “and” are separate entries in the source; they are usually repeats but may differ in a detail not shown here. Equal values may be shown once. Hit rate of the full screen: of about 5,500 compounds, about 2,000 (36%) were called active. Not shown: some 18% with an inconclusive outcome. No stated cut-off is given here; in the data, active means normalized growth mostly below about 0.91 (no sharp cut-off); inconclusive means no clear call, values can overlap the other calls; inactive means mostly above about 0.92. Some of the results follow.
Test: chemical genetic growth profiling, strain panel (AID 1159580);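 further: tested at 20 µM; growth read once vehicle control cultures reached saturation at 30 °C; 1 = growth at the plate median or of vehicle wells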
Details: S. cerevisiae deletion strains, growth OD

Measured: normalized growth

CN(C)CCCN1c2ccccc2Sc2ccc(Cl)cc21
0.739 (active) and 0.979 (inactive): locus YJL095W, strain BCK1, stronger effect = lower value
inactive: locus YAL040C, strain CLN3, stronger effect = lower value 0.992 | locus YBR229C, strain ROT2, stronger effect = lower value 1.01 | locus YCL029C, strain bik1, stronger effect = lower value 1.03 | locus YDL005C, strain med2, stronger effect = lower value 1.01 | locus YDL074C, strain BRE1, stronger effect = lower value 0.87 | locus YDL101C, strain DUN1, stronger effect = lower value 0.992 | locus YDL185W, strain tfp1, stronger effect = lower value 1.01 | locus YDL192W, strain arf1, stronger effect = lower value 1.01 | locus YDR101C, strain arx1, stronger effect = lower value 0.98 | locus YDR137W, strain rgp1, stronger effect = lower value 0.903 | locus YDR318W, strain mcm21, stronger effect = lower value 0.999 | locus YDR363W, strain ESC2, stronger effect = lower value 0.953 | locus YDR388W, stronger effect = lower value 0.98 | locus YDR502C, strain sam2, stronger effect = lower value 0.974 | locus YEL061C, strain CIN8, stronger effect = lower value 0.983 | locus YER002W, strain NOP16, stronger effect = lower value 0.972 | locus YER110C, stronger effect = lower value 1.04 | locus YER111C, strain swi4, stronger effect = lower value 0.977 | locus YER155C, strain BEM2 (second series), stronger effect = lower value 1.12 | locus YER155C, strain BEM2, stronger effect = lower value 1.02 | locus YER167W, strain BCK2, stronger effect = lower value 1.01 | locus YGL078C, strain dbp3, stronger effect = lower value 1.01 | locus YGL086W, strain mad1, stronger effect = lower value 0.936 | locus YGL240W, strain doc1, stronger effect = lower value 0.92 | locus YGL248W, strain PDE1, stronger effect = lower value 0.994 | locus YGR078C, strain PAC10, stronger effect = lower value 0.889 and 0.997 | locus YGR135W, strain pre9, stronger effect = lower value 0.913 | locus YGR252W, strain gcn5, stronger effect = lower value 0.78 | locus YHR030C, strain SLT2, stronger effect = lower value 0.948 and 0.983 | locus YHR079C, strain IRE1 (second series), stronger effect = lower value 1.01 | locus YHR079C, strain IRE1, stronger effect = lower value 0.984 | locus YHR094C, strain hxt1, stronger effect = lower value 1 | locus YHR129C, strain ARP1, stronger effect = lower value 1 | locus YHR200W, strain rpn10, stronger effect = lower value 1.01 | locus YIL066C, strain RNR3, stronger effect = lower value 0.936 | locus YIL073C, strain SPO22, stronger effect = lower value 0.979 | locus YIL125W, strain kgd1, stronger effect = lower value 1 | locus YIR030C, strain dcg1, stronger effect = lower value 1.02 | locus YJL134W, strain LCB3, stronger effect = lower value 0.998 | locus YJL168C, strain set2, stronger effect = lower value 1.01 | locus YJL187C, strain SWE1 (second series), stronger effect = lower value 0.949 | locus YJR043C, strain POL32, stronger effect = lower value 1.02 | locus YJR066W, strain TOR1, stronger effect = lower value 0.974 | locus YJR075W, strain HOC1, stronger effect = lower value 0.933 | locus YKL009W, strain mrt4, stronger effect = lower value 1.02 | locus YKL068W, stronger effect = lower value 1.01 | locus YKL085W, strain MDH1 (second series), stronger effect = lower value 0.975 | locus YKL085W, strain MDH1, stronger effect = lower value 0.975 | locus YKL190W, strain CNB1, stronger effect = lower value 0.949 | locus YKR001C, strain vps1, stronger effect = lower value 0.919 | locus YLR058C, strain SHM2, stronger effect = lower value 0.986 | locus YLR102C, strain apc9, stronger effect = lower value 1 | locus YLR113W, strain HOG1, stronger effect = lower value 0.982 | locus YLR268W, strain sec22, stronger effect = lower value 1.01 | locus YLR330W, strain CHS5, stronger effect = lower value 1 | locus YLR371W, strain rom2, stronger effect = lower value 1.01 | locus YML016C, strain PPZ1, stronger effect = lower value 1 | locus YML032C, strain rad52, stronger effect = lower value 0.964 | locus YML124C, strain tub3, stronger effect = lower value 1.01 | locus YMR078C, strain ctf18, stronger effect = lower value 1.01 | locus YMR223W, strain ubp8, stronger effect = lower value 0.958 | locus YMR263W, strain SAP30, stronger effect = lower value 0.955 | locus YMR307W, strain GAS1, stronger effect = lower value 1.02 | locus YNL067W, strain RPL9B, stronger effect = lower value 0.993 | locus YNL175C, strain NOP13, stronger effect = lower value 0.967 | locus YNL183C, strain NPR1, stronger effect = lower value 0.917 | locus YNL197C, strain WHI3, stronger effect = lower value 0.98 | locus YNL224C, strain SQS1, stronger effect = lower value 0.984 | locus YNL233W, strain BNI4, stronger effect = lower value 0.937 | locus YNL250W, strain rad50, stronger effect = lower value 1.02 | locus YNL271C, strain bni1, stronger effect = lower value 1.01 | locus YNL298W, strain CLA4, stronger effect = lower value 1.02 | locus YNL307C, strain MCK1, stronger effect = lower value 1.01 | locus YNL322C, strain KRE1 (second series), stronger effect = lower value 1.07 | locus YNL322C, strain KRE1, stronger effect = lower value 0.974 | locus YNR052C, strain pop2, stronger effect = lower value 0.94 | locus YOL006C, strain TOP1, stronger effect = lower value 0.733 | locus YOL012C, strain htz1 0.856 | locus YOL147C, strain pex11, stronger effect = lower value 1.02 | locus YOR061W, strain CKA2, stronger effect = lower value 0.948 | locus YOR069W, strain VPS5, stronger effect = lower value 1 | locus YOR083W, strain WHI5 (second series), stronger effect = lower value 0.935 | locus YOR136W, strain idh2, stronger effect = lower value 1.03 | locus YOR144C, strain elg1, stronger effect = lower value 1.01 | locus YOR184W, strain ser1, stronger effect = lower value 1.04 | locus YOR231W, strain MKK1, stronger effect = lower value 0.986 | locus YOR316C, strain cot1, stronger effect = lower value 1 | locus YPL241C, strain CIN2, stronger effect = lower value 0.988 and 0.985 | locus YPL256C, strain CLN2, stronger effect = lower value 0.97 | locus YPR119W, strain clb2, stronger effect = lower value 1.01 | locus YPR141C, strain kar3, stronger effect = lower value 1.02 | locus YPR163C, strain tif3, stronger effect = lower value 0.988 | locus YPR167C, strain met16, stronger effect = lower value 1.02 | strain wtn01, stronger effect = lower value 0.969
active: locus YAL021C, strain ccr4, stronger effect = lower value 0.0773 | locus YAL026C, strain drs2, stronger effect = lower value 0.0621 | locus YAL030W, strain snc1, stronger effect = lower value 0.0722 | locus YBL061C, strain skt5, stronger effect = lower value 0.0759 | locus YBR009C, strain hhf1, stronger effect = lower value 0.0662 | locus YBR021W, strain FUR4, stronger effect = lower value 0.612 | locus YBR023C, strain chs3, stronger effect = lower value 0.0864 | locus YBR171W, strain sec66, stronger effect = lower value 0.351 | locus YBR231C, strain swc5, stronger effect = lower value 0.0709 | locus YBR279W, strain paf1, stronger effect = lower value 0.165 | locus YCL011C, strain gbp2, stronger effect = lower value 0.068 | locus YCL016C, strain dcc1, stronger effect = lower value 0.165 | locus YCL069W, strain vba3, stronger effect = lower value 0.131 | locus YCR088W, strain abp1, stronger effect = lower value 0.0794 | locus YDL035C, strain GPR1, stronger effect = lower value 0.853 | locus YDL040C, strain nat1, stronger effect = lower value 0.14 | locus YDR001C, strain nth1, stronger effect = lower value 0.119 | locus YDR069C, strain doa4, stronger effect = lower value 0.0779 | locus YDR159W, strain sac3, stronger effect = lower value 0.274 | locus YDR162C, strain NBP2, stronger effect = lower value 0.599 | locus YDR195W, strain ref2 0.155 | locus YDR297W, strain sur2, stronger effect = lower value 0.0894 | locus YDR334W, strain swr1, stronger effect = lower value 0.0746 | locus YDR335W, strain msn5, stronger effect = lower value 0.158 | locus YDR392W, strain spt3, stronger effect = lower value 0.351 | locus YEL003W, strain gim4, stronger effect = lower value 0.0681 | locus YEL037C, strain rad23, stronger effect = lower value 0.0964 | locus YEL061C, strain CIN8 (second series), stronger effect = lower value 0.4 | locus YER015W, strain faa2, stronger effect = lower value 0.111 | locus YER016W, strain bim1, stronger effect = lower value 0.102 | locus YFR010W, strain ubp6, stronger effect = lower value 0.111 | locus YGL167C, strain pmr1, stronger effect = lower value 0.562 | locus YGL173C, strain kem1, stronger effect = lower value 0.501 | locus YGL227W, strain vid30, stronger effect = lower value 0.103 | locus YGL253W, strain hxk2, stronger effect = lower value 0.0994 | locus YHR013C, strain ard1, stronger effect = lower value 0.513 | locus YHR027C, strain rpn1, stronger effect = lower value 0.082 | locus YHR142W, strain chs7, stronger effect = lower value 0.116 | locus YJL092W, strain hpr5, stronger effect = lower value 0.0961 | locus YJL095W, strain BCK1 (second series), stronger effect = lower value 0.0651 | locus YJL115W, strain asf1, stronger effect = lower value 0.183 | locus YJL129C, strain trk1, stronger effect = lower value 0.159 | locus YJL154C, strain vps35, stronger effect = lower value 0.0684 | locus YJL164C, strain tpk1, stronger effect = lower value 0.0728 | locus YJL166W, strain qcr8, stronger effect = lower value 0.0785 | locus YKL160W, strain elf1, stronger effect = lower value 0.229 | locus YKR026C, strain gcn3, stronger effect = lower value 0.151 | locus YKR091W, strain srl3, stronger effect = lower value 0.0828 | locus YLL001W, strain dnm1, stronger effect = lower value 0.11 | locus YLL026W, stronger effect = lower value 0.0697 | locus YLL041C, strain sdh2, stronger effect = lower value 0.0922 | locus YLR027C, strain aat2, stronger effect = lower value 0.0702 | locus YLR039C, strain RIC1, stronger effect = lower value 1.67 [resistant] | locus YLR221C, strain rsa3, stronger effect = lower value 0.11 | locus YLR258W, strain gsy2, stronger effect = lower value 0.0787 | locus YLR262C, strain YPT6 (second series), stronger effect = lower value 0.165 | locus YLR262C, strain YPT6, stronger effect = lower value 1.54 [resistant] | locus YLR320W, strain mms22, stronger effect = lower value 0.181 | locus YLR342W, strain FKS1 (second series), stronger effect = lower value 0.746 | locus YLR342W, strain FKS1, stronger effect = lower value 0.0779 | locus YLR357W, strain rsc2, stronger effect = lower value 0.18 | locus YLR370C, strain arc18, stronger effect = lower value 0.067 | locus YLR384C, strain iki3, stronger effect = lower value 0.102 | locus YLR418C, strain cdc73, stronger effect = lower value 0.804 | locus YML120C, strain ndi1, stronger effect = lower value 0.082 | locus YMR058W, strain fet3, stronger effect = lower value 0.0939 | locus YMR125W, strain sto1, stronger effect = lower value 0.0861 | locus YMR129W, stronger effect = lower value 0.0771 | locus YMR205C, strain PFK2, stronger effect = lower value 0.719 | locus YMR231W, strain pep5, stronger effect = lower value 0.0725 | locus YNL071W, strain lat1, stronger effect = lower value 0.218 | locus YNL153C, strain GIM3, stronger effect = lower value 0.86 and 0.732 | locus YNL209W, strain ssb2, stronger effect = lower value 0.101 | locus YNL248C, strain rpa49, stronger effect = lower value 0.461 | locus YNR049C, strain mso1, stronger effect = lower value 0.0933 | locus YOR001W, strain rrp6, stronger effect = lower value 0.143 | locus YOR070C, strain gyp1, stronger effect = lower value 0.0696 | locus YOR080W, strain dia2, stronger effect = lower value 0.18 | locus YOR083W, strain WHI5, stronger effect = lower value 0.0877 | locus YOR106W, strain vam3, stronger effect = lower value 0.0702 | locus YOR265W, strain rbl2, stronger effect = lower value 0.0766 | locus YOR270C, strain vph1, stronger effect = lower value 0.331 | locus YOR290C, strain snf2, stronger effect = lower value 0.122 | locus YPL051W, strain arl3, stronger effect = lower value 0.229 | locus YPL078C, strain atp4, stronger effect = lower value 0.586 | locus YPL106C, strain sse1, stronger effect = lower value 0.109 | locus YPL240C, strain hsp82, stronger effect = lower value 0.0839
